Assay outcomes (PubChem BioAssay)
TLR9-MyD88 block: blocks human TLR9 binding to MyD88 | CHO BLA complementation TLR9-MyD88, CCF4 FRET ratio | inhibition, % at 4.98 µM | hit rate 0.21% among 340,000 | AID 504734;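 active = inhibition above the mean over all tested compounds plus 3 SD, cut at about 21% in these data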;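 also: 0% = DMSO only wells and 100% = clavulanate BLA inhibitor control wells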
HSF-1 act: increases HSF-1 driven luciferase reporter signal; NIH3T3-HGL HSF-1 luciferase reporter, MG132, 8 h; 100% = twice DMSO control signal; hit rate 1.7% among 300,000; activation, % at 9 µM; AID 504408;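 active = mean replicate activation of at least 50% with a set share of replicates each reaching 50%; inconclusive = only one of those two conditions met; inactive = mean below 50% and too few replicates reaching it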;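 also: 0% = median of the neutral control wells and 100% = twice that signal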
TLR4 MyD88 comp: TLR4-MyD88 interaction inhibition in cells. O00206+Q99836. HeLa CL3-4 TLR4/MyD88 BLA complementation, FRET ratio. inhibition, % at 8.4 µM. hit rate 0.18% among 200,000. AID 861; in the data active = inhibition above about 25%;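 also: 0% = vehicle and 100% = reference inhibitor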
NOD2-RIPK2 inh: blocks binding of human NOD2 to RIPK2 | AID 624267 | O43353 | hit rate 0.38% among 360,000 | inhibition, % at 4.98 µM | CHO BLA complementation NOD2-RIPK2, CCF4 ratio; in the data active = inhibition above about 21%;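 also: 0% = vehicle only and 100% = reference blocker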
Target sequence (O43353 whole entry, looked up): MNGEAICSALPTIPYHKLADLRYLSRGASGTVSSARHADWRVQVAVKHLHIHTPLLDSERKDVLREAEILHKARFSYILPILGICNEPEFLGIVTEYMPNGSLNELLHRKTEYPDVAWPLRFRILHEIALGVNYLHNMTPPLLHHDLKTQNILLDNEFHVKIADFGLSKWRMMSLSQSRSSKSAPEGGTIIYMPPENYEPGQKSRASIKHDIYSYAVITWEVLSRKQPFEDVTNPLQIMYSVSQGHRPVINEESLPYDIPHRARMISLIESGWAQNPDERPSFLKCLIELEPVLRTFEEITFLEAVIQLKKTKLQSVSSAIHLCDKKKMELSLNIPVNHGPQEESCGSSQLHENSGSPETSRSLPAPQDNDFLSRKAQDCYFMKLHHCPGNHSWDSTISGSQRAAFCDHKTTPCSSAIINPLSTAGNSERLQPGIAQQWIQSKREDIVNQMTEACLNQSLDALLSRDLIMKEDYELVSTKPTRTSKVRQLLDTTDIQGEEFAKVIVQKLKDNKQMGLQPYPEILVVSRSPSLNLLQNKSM
HSF1 inh: HSF1 inhibition. NIH3T3-HGL HSE-luciferase, MG132-induced, luminescence 8 h; active compounds read low. activity change, negative = inhibition, % at 7.5 µM (by protocol). hit rate 0.77% among 300,000. AID 2098;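 active = more than half of replicate wells show activity change below -50%, luminescence cut by over half; inconclusive = some wells, but at most half, below -50%; inactive = no replicate well below -50%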;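 also: luciferase reports HSF-1 transcriptional activity via heat shock element; 0% = median of DMSO wells and -100% = zero luminescence signal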
Numbers without * were called inactive; ? = inconclusive; / = no result given. A selection: hits, their analogues and other compounds. The true share with any hit is near 2.4%.

SMILES	TLR9-MyD88 block	HSF-1 act	TLR4 MyD88 comp	NOD2-RIPK2 inh	HSF1 inh
C=C(C)Cn1c(NCCC)nc2c1c(=O)n(C)c(=O)n2C	8	-64	/	3	-53*
CC(=O)Nc1cc(-c2cccc(F)c2)cn2c(-c3ccccc3)cnc12	/	/	/	5	/
CCOC(=O)C(=Cc1ccc(-c2ccsc2C(=O)OC)o1)C(=O)OCC	-12	90*	2	-2	75
CCN(N=O)c1ccc(C=C2C=Cc3ccccc32)cc1	0	/	/	3	/
COc1ccc(NC(=O)c2cc(-c3cc(Cl)ccc3O)n[nH]2)c(OC)c1	-1	-86	/	9	-81*
Cc1ccc2[nH]c(=O)c(CN(Cc3cccs3)Cc3nnnn3Cc3ccccc3)cc2c1	6	71*	-1	-2	24
COC(=O)c1sccc1NC(=O)Nc1ccc(C)c(C)c1	-2	/	/	10	/
CCOC(=O)C1=C(N)n2c(s/c(=C\c3ccncc3)c2=O)=C(C(=O)OCC)C1c1ccncc1 (stereo not drawn)	/	-23	-6	-13	-15
CCCC(C)NS(=O)(=O)c1ccccc1 (stereo not drawn)	-8	-68	1	1	-59*
CCCOc1ccc(CNC(=O)c2ccc3nc(N4CCOCC4)sc3c2)cc1	0	10	/	4	-8
CCOC(=O)/C=C(\C)N1N=C(c2ccccc2)CC1c1ccccc1 (stereo not drawn)	8	65*	3	2	35
COc1cccc(-n2c(N)c(-c3nc4ccccc4[nH]3)sc2=S)c1	6	-66	10	-9	-55*
O=C(CC(O)c1ccncc1)c1ccccc1O (stereo not drawn)	-13	/	/	-6	/
CCOC(=O)C1=C(C)NC(=S)NC1c1ccsc1 (stereo not drawn)	-2	-74	0	-3	-67*
O=[N+]([O-])c1c(NCCCO)cc(SCc2ccco2)c2nonc12	-1	-38	6	0	-22
COCCN(Cc1ccccc1)C(=S)Nc1ccc(Cl)cc1	8	-63	-3	-2	-54*
Cc1ccc(CNC(=O)Cn2ccc3ccccc3c2=O)o1	3	64*	-6	2	13
N#CCC(=O)Nc1ccc(C(=O)OCC(=O)Nc2ccccc2Sc2ccccc2)cc1	/	63*	-9	16	21
O=C1c2ccccc2OC2(C=Cc3ccccc3O2)N1Cc1ccccc1 (stereo not drawn)	-6	-2	-7	7	2
Cc1cc(C)n2nc(CNS(=O)(=O)c3cccc([N+](=O)[O-])c3)nc2n1	0	11	/	6	11
O=C1NC(=S)S/C1=C/c1ccc(OC(=O)c2ccco2)cc1	1	55*	/	-17	19
COc1ccc(OCC(=O)Nc2ccc3c(c2)nc(CCn2ccccc2=O)n3C)cc1	2	52*	/	4	10
Cc1ccc(S(=O)(=O)N(C)c2ccc(C)c([N+](=O)[O-])c2)cc1	-10	70*	-20	-17	30
O=C(NC1CCCCC1)C(c1ccccc1F)n1c(=O)c(-c2ccco2)nc2ccccc21 (stereo not drawn)	/	/	/	-2	/
Clc1cccc(-c2cc3nc4c(c(NCc5ccco5)n3n2)CCCC4)c1	4	58*	3	-10	22
SMILES	TLR9-MyD88 block	HSF-1 act	TLR4 MyD88 comp	NOD2-RIPK2 inh	HSF1 inh
COc1ccn(C2CCCCO2)c(=O)n1 (stereo not drawn)	-2	/	/	6	/
C/C(CC(=O)Nc1ccc(C)c(Cl)c1)=N\NC(=O)c1ccccn1	3	206*	/	-8	136
Cc1ccccc1C(=O)NCC(=O)OC(C)C(=O)NC(C)CCc1ccccc1 (stereo not drawn)	7	/	/	-3	/
Cc1cc(F)ccc1S(=O)(=O)Nc1ccccc1C(=O)NC1CCN(Cc2ccccc2)CC1	-5	/	/	-3	/
CCc1nccn1C(=O)c1cnn2c(C(F)F)cc(-c3ccccc3)nc12	/	-91	-12	/	-88*
CCc1cc2c(=O)n(CCCOC)c(SCC(=O)Nc3oc(C)c4c(C)n[nH]c(=O)c34)nc2s1	5	4	/	-7	5
O=C(Cc1ccc(Cl)cc1)c1ccc(O)cc1	3	52*	/	-15	22
COc1ccc(-c2nc(CS(=O)CC(=O)NCc3ccco3)c(C)o2)cc1 (stereo not drawn)	-7	-11	-3	1	-1
CN(CC(=O)Nc1ccc(Cl)cc1F)C1CCS(=O)(=O)C1 (stereo not drawn)	7	/	/	-12	/
C/C=C(/C)C(=O)OC1CC(C)(C)C[C@H]2C3=CC[C@@H]4[C@@]5(C)CCC(O[C@@H]6O[C@@H](C(=O)O)[C@@H](O)C(O[C@@H]7OC[C@H](O)[C@@H](O)[C@@H]7O[C@@H]7OC(CO)C(O)[C@@H](O)[C@@H]7O)C6O[C@@H]6OC(CO)C(O)C(O)C6O)[C@@](C)(CO)[C@@H]5CC[C@]4(C)[C@]3(C)CC(O)[C@@]12CO (stereo partly drawn)	-1	/	/	10	/
Cc1ccc(N(Cc2cc3ccc(C)cc3[nH]c2=O)C(=O)c2cccs2)cc1	/	-88	/	/	-85*
CCOc1ccc(NS(=O)(=O)c2ccc(C(=O)N(C)CC(=O)Nc3ccc(C)cc3)cc2)cc1	-1	59*	/	-2	30
Nc1nn2cc(-c3ccccc3)nc2c2ccccc12	8	58*	-1	4	30
COc1ccccc1NC(=O)CCc1nc(-c2ccccc2F)no1	-5	5	-31	-8	-4
COC(=O)c1nn(-c2cccc(C(F)(F)F)c2)c(=O)cc1Sc1ccccn1	-1	-65	0	-1	-52*
CC1CCN(C(=O)CN2C(=O)C(=O)N(C(C)C)C2=O)c2ccccc2S1 (stereo not drawn)	3	/	/	-2	/
CCC1COCCS(=O)(=O)N1Cc1ccccc1F (stereo not drawn)	-13	-10	/	-2	-2
CC1=CC(=O)C(C(C)=Nc2cccc(Cl)c2)C(=O)O1 (stereo not drawn)	-5	/	/	-8	/
CN(C(=O)c1cc(COc2ccc(F)cc2Cl)on1)C1CCOC1 (stereo not drawn)	7	/	/	-1	/
COc1ccc(C(=O)N/N=C/c2ccccc2OC(=O)c2ccccc2)cc1	-5	10	/	7	0
O=C(CN(c1cccc(C(F)(F)F)c1)S(=O)(=O)c1ccc(Cl)c([N+](=O)[O-])c1)NCc1ccccc1	-3	14	14	-12	6
COCCN(CCOC)C(=S)Nc1cc(S(=O)(=O)N(C)C)ccc1C	-7	3	-6	-4	-6
CCOC(=O)Cn1nc(C)c(NC(=O)COc2cccc(Cl)c2)c1C	5	/	-4	10	/
Cc1nc(NC(C)c2ccccc2)sc1C(=O)Nc1ccccc1 (stereo not drawn)	16	-89	-3	-6	-87*
